# Inconclusive results are not listed. Activity calls are given as the source filed them. Calls follow the shape of the dose curve; as a rule, active = well fitted inhibition curve with a large enough effect; inconclusive = small, poorly fitted or top-dose-only effect; inactive = flat fitted curve, though single readings scatter.
# Biological target: Luciferin 4-monooxygenase (Photinus pyralis) (UniProt P08659)
# Assay: FLuc inhibitory activity for the follow-up compounds in a biochemical assay with 1mM D-luciferin
# Details: purified FLuc, luminescence; series mostly up to 57.5 µM
# Source text: NCGC Assay Overview: Firefly (Photinus pyralis) luciferase is one of the most commonly used transcriptional reporters. It is considered one of the more dynamically responsive reporters - that is, responsive to changes in reporter transcription - as it requires no post-translational modifications and is enzymatically active directly after protein synthesis (Wood, 1998). With no endogenous expression in mammalian cells and without the requirement of external excitation, it offers very little background signal, thus generally providing excellent signal to background for most assays. Previous profiling work to determine the prevalence of compounds that affect FLuc enzymatic activity (PubChem AID 411) identified that ~3% of the MLSMR library (then at ~72K) inhibited FLuc. […] Of the compounds identified in this profile that inhibited FLuc, 151 compounds were selected for further analysis, in an effort to better understand their mode of inhibiting FLuc. The assay described here was to determine the activity of the compounds in a FLuc assay that contained a KM concentration of ATP and a high concentration (1mM) of D-luciferin.
# NCGC Assay Protocol Summary: Reagents: 50mM Tris acetate, pH 7.5; 10mM Mg acetate; 1mM D-luciferin (Sigma #L9504); 10uM ATP; 0.01% Tween-20; 0.05% BSA; 10nM P. pyralis luciferase (Sigma #L9506) Control compounds used were two known firefly luciferase inhibitors (3-(5-(3-chlorophenyl)-1,2,4-oxadiazol-3-yl)benzoic acid and 5-(2-fluorophenyl)-3-phenyl-1,2,4-oxadiazole), and DMSO. Three microliters containing firefly luciferase substrates in buffer (final concentrations: 50mM Tris acetate, pH 7.5, 10mM Mg acetate, 0.01% Tween-20, 0.05% BSA, 1mM D-luciferin, 10uM ATP) are dispensed into each well of a Greiner white, solid-bottom 1536-well format plate using a flying reagent dispenser (FRD). These assay plates were then treated with 23nL of compound or DMSO using a Kalypsys pin tool, which allows for delivery of a 12-point intraplate titration of each compound to the assay plate (quantitative HTS), with a final compound concentrations ranging from approximately ~60uM to 0.3nM. One microliter of firefly luciferase in […] Tris-acetate buffer was then delivered by FRD to each well for a final enzyme concentration of 10nM. Luciferase activity was then measured using a ViewLux CCD imager (PerkinElmer), with an average exposure time of 2-30 seconds (2X binning, medium/high gain).
# Luciferin 4-monooxygenase (Photinus pyralis), sequence (P08659 whole entry, looked up): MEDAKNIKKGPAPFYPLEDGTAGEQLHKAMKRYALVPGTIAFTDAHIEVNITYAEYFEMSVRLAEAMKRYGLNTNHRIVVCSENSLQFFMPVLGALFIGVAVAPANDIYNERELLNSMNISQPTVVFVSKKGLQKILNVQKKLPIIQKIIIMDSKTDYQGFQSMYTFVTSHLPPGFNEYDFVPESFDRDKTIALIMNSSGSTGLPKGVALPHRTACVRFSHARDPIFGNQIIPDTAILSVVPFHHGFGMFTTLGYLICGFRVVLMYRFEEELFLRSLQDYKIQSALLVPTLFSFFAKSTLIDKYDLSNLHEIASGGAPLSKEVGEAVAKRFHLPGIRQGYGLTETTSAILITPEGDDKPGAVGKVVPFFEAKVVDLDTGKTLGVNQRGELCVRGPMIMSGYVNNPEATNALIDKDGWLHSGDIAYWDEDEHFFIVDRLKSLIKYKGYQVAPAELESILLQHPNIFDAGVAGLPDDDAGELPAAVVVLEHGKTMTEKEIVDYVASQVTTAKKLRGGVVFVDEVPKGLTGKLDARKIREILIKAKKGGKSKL
row,SMILES,Potency
1,COc1ccc2nc(NC(=O)Cc3cccs3)sc2c1,13 µM (active)
2,Cc1ccc(C(=O)Nc2cccc(C(=O)O)c2)cc1S(=O)(=O)N1CCCCC1,4.11 µM (active)
3,CCOc1ccc(C(=O)Nc2ccccc2C(=O)O)cc1,3.66 µM (active)
4,Nc1ccc(-c2nc3cc(N)ccc3s2)cc1,18.3 µM (active)
5,COc1c(C)cccc1C(=O)Nc1ccc(-c2nc3ccccc3s2)c(Cl)c1,inactive
6,O=C(O)c1cccc(NC(=O)c2ccccc2NC(=O)c2ccco2)c1,inactive
7,O=C(Cc1ccccc1)Nc1ccccc1C(=O)Nc1ccc(C(=O)O)cc1,inactive
8,O=C(Nc1ccccc1C(=O)O)c1ccc(NC(=O)C2CCCO2)cc1 (stereo not given),20.6 µM (active)
9,CN=c1scc(-c2ccccc2F)n1/N=C/c1ccc[nH]1,0.0819 µM (active)
10,COc1ccc2nc(NC(=O)CCc3ccc(OC)c(OC)c3)sc2c1,inactive
11,COc1ccc2nc(NC(=O)c3ccc(S(=O)(=O)N4CCCC(C)C4)cc3)sc2c1 (stereo not given),inactive
12,Nc1ccc2nc(-c3ccc(O)cc3)sc2c1,1.3 µM (active)
13,COc1cccc(-c2nc3ccccc3s2)c1,5.17 µM (active)
14,COc1cc(C(=O)Nc2cc(C)c(O)c(-c3nc4ccccc4s3)c2)cc(OC)c1OC,inactive
15,O=C(Nc1cccc(-c2nc3ccccc3s2)c1)c1cc(-n2cnnc2)ccc1Cl,8.19 µM (active)
16,O=C(Nc1ccccc1C(=O)O)c1ccc(NC(=O)C2CCCCC2)cc1,16.3 µM (active)
17,O=C(Nc1ccccc1C(=O)O)c1cc(S(=O)(=O)Nc2ccccc2)ccc1Cl,inactive
18,O=C(O)c1cccc(NC(=O)c2cccc(S(=O)(=O)N3CCc4ccccc4C3)c2)c1,inactive
19,O=S(=O)(c1ccc(-c2nc3ccccc3s2)cc1)N1CCCC1,inactive
20,c1ccc2sc(-c3ccc4c(c3)OCO4)nc2c1,1.3 µM (active)

row,SMILES,Potency
1,Cc1ccc(C(=O)O/N=C(\N)c2ccccn2)c(Cl)c1,0.0919 µM (active)
2,CN(C)S(=O)(=O)c1ccc(C(=O)Nc2cccc(C(=O)O)c2)cc1,inactive
3,COc1ccc(-c2nc3ccccc3s2)cc1O,0.651 µM (active)
4,Nc1cccc(-c2nc3ccc(N)cc3s2)c1,2.59 µM (active)
5,Cc1cccc(C(=O)Nc2ccc(-c3nc4ccccc4s3)cc2Cl)c1,inactive
6,CN(C)c1cccc(C(=O)Nc2ccc(-c3nc4ccccc4s3)cc2)c1,18.3 µM (active)
7,Nc1ccc(C(=O)Nc2ccccc2C(=O)O)cc1,20.6 µM (active)
8,Cc1ccc(C(=O)O/N=C(\N)c2ccccn2)cc1,0.183 µM (active)
9,O=C(Nc1ccccc1C(=O)Nc1ccccc1C(=O)O)c1ccccc1,20.6 µM (active)
10,CCOC(=O)N1CCN(CC(=O)Nc2nc3ccc(OC)cc3s2)CC1,inactive
11,O=C(Nc1ccc(Cl)cc1-c1nc2ccccc2s1)c1ccco1,inactive
12,CC(C)CC(=O)Nc1cccc(C(=O)Nc2ccccc2C(=O)O)c1,23.1 µM (active)
13,O=C(Nc1ccccc1C(=O)O)c1cc(S(=O)(=O)Nc2cccc(F)c2)ccc1Cl,inactive
14,COc1ccc2nc(NC(=O)c3ccco3)sc2c1,3.26 µM (active)
15,COc1cc(OC)cc(C(=O)Nc2ccccc2-c2nc3ccccc3s2)c1,inactive
16,CCOc1ccc2nc(NC(=O)c3ccoc3C)sc2c1,2.91 µM (active)
17,CCOc1c(Cl)cc(C(=O)Nc2ccccc2C(=O)O)cc1Cl,16.3 µM (active)
18,C/C(=N\NC(=O)c1ccccc1NC(=O)c1ccc(Cl)cc1)c1ccncc1,0.0517 µM (active)
19,O=C(Nc1ccccc1C(=O)O)c1cccc(NC(=O)c2ccco2)c1,20.6 µM (active)
20,Cc1ccc(C(=O)Nc2ccccc2C(=O)O)cc1S(=O)(=O)N1CCCCCC1,5.17 µM (active)

# Reference: PubChem BioAssay AID602365 (National Center for Advancing Translational Sciences (NCATS), 2012)
